For 16 compounds, fold change results are on record in PubChem BioAssay.

A number with no mark means an inactive call.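 The calls were made as follows: active = compounds whose cell count with miR-34 switched on is under 0.7 times the count with it off; inactive = the rest.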

A short description of this experiment: viability loss with induced miR-34 in A549 – imaging, A549 dox-inducible miR-34, nuclei and caspase counts, primary screen (AID 1347080). Also: test concentration not given here. Conditions: A549 miR-34 inducible, Hoechst nuclei count, 48 h; active compounds read low; cell number ratio, induced over uninduced.
In the case of `O=C(O)CCC/C=C\CC1C(=O)C[C@@H](O)[C@@H]1/C=C/[C@@H](O)COc1ccccc1` (stereo partly specified), the fold change is 0.868.
The result for `CCCCCCCCCSCCCCCCCC(=O)O` reads 0.943.
In the case of `CCCCC[C@H](O)/C=C/[C@H]1[C@H](O)CC(=O)[C@H]1C/C=C\CCCC(=O)OC(C)C`, the fold change was 0.953.
As to `NC(=Nc1ccc(F)cc1)NO`, the fold change was 1.01.
Next, `OC[C@H]1O[C@H](O[C@H]2[C@H](O)[C@@H](O)[C@H](O)O[C@@H]2CO)[C@H](O)[C@@H](O)[C@@H]1O`: 0.99.
Next, `COc1ccc(/C=C/c2ccccc2F)cc1`: 0.866.
The result for `CCCOCCCCCCCCCC(=O)O` reads 1.02.
Take `Cn1c([N+](=O)[O-])cc[n+]1C`: the fold change is 0.892.
Consider `CC\C=C/C=C/C=C/C=C\CCCCCCCC(=O)O`, for which the fold change is 0.875.
The result for `CC(C)(C)OC(=O)Nc1cccc2[nH]ccc12` reads 0.913; that for `C[C@]12CC[C@@H]3c4cc(O)c(O)cc4CC[C@H]3[C@@H]1CC[C@@H]2O`, 0.847; that for `CC(C)(C)C(=O)Nc1ccccc1`, 0.896.
Next, `O=C(O)CCCCCCCCCCCNC(=O)NC12CC3CC(CC(C3)C1)C2`: 0.971.
Next, `CCCCC/C=C\C/C=C\C/C=C\C/C=C\CCCC(=O)Oc1ccc2ccc(=O)oc2c1`: 0.939; `CCCCCNC1=C(c2cn(C)c3ccccc23)C(=O)N(C)C1=O`: 0.981; `CCCCC[C@H](O)/C=C/[C@H]1OC(O)C[C@H](O)[C@@H]1CCCCCCC(=O)O` (stereo partly specified): 1.03.
